The text below walks through data of publication PMC7862700, “An all-to-all approach to the identification of sequence-specific readers for epigenetic DNA modifications on cytosine”.

Holding throughout (assay): DAPPL (digital affinity profiling via proximity ligation, sequencing); 10 mM Tris-HCl pH 7.5, 50 mM NaCl, 1 mM DTT, 4% glycerol, room temperature, 30 min; GST-TFs on glutathione beads, 16-mer random dsDNA library, 0.1% formaldehyde crosslink after washing; high values mean tight binding
One test concerns the target T1, FLI1 (Homo sapiens, UniProt Q01543 1-452).
T1 sequence: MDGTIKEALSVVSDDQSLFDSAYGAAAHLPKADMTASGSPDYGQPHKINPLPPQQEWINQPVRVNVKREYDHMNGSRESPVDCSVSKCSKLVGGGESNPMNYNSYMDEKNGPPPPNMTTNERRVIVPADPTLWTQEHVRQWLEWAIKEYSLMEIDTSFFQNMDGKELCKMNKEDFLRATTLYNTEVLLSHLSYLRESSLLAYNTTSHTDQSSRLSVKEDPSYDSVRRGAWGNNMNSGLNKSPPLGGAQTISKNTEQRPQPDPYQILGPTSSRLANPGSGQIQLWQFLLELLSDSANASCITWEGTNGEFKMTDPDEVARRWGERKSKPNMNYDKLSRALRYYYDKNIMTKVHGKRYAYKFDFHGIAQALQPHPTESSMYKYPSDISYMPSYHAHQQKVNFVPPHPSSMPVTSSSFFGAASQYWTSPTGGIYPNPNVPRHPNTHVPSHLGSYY
To be noted: protein: recombinant; tags: N-terminal GST; dsDNA, one strand shown. The method in brief: (§1)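 In yeast, human transcription factors were expressed with a GST fusion, then pulled down on glutathione beads and given DNA barcodes. Pooled with a tag-only sample, they were exposed to 200 nmole of a 16-mer random double-stranded DNA library (Tris/NaCl/DTT/glycerol buffer, room temperature, 30 min), washed, crosslinked with 0.1% formaldehyde, proximity-ligated using BsaI/T4 ligase for 1 h at 37 °C, PCR-amplified and read on an Illumina NextSeq500. Each hexamer's frequency of reads for a factor, divided by the matching frequency for the tag-only sample, gives the binding signal.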

The target of a further test is T2, ELK1 (Homo sapiens, UniProt P19419 1-428).
T2 sequence: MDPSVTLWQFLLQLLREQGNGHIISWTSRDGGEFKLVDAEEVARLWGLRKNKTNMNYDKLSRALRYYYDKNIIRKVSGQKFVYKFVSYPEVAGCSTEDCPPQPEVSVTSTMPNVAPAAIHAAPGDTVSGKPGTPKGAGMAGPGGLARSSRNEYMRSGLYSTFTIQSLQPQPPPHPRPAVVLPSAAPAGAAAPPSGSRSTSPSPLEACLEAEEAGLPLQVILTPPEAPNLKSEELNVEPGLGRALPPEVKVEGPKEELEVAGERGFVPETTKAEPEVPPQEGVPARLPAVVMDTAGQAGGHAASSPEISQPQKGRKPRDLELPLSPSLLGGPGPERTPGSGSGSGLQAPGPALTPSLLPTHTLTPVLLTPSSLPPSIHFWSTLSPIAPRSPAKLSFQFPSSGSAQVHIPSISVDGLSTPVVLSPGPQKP
To be noted: protein: recombinant; tags: N-terminal GST; dsDNA, one strand shown. Summed up: as §1

For the next test, the target named is T3, GABPA (Homo sapiens, UniProt Q06546 1-454).
T3 sequence: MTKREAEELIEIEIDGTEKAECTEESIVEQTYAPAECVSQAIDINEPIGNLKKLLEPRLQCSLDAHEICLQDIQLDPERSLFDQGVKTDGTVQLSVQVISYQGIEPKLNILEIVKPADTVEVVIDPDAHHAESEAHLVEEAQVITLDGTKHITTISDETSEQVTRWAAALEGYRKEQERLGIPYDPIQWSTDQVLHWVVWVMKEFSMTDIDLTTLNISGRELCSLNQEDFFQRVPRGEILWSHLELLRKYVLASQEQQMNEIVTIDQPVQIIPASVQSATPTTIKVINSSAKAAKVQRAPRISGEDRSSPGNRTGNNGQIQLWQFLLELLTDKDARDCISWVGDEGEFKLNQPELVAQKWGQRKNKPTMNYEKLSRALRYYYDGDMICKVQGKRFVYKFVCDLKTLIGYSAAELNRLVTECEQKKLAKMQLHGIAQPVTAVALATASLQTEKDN
Particulars: protein: recombinant; tags: N-terminal GST; dsDNA, one strand shown. Summed up: as §1

The target in a further test is T4, ERG (Homo sapiens, UniProt P11308 1-479).
T4 sequence: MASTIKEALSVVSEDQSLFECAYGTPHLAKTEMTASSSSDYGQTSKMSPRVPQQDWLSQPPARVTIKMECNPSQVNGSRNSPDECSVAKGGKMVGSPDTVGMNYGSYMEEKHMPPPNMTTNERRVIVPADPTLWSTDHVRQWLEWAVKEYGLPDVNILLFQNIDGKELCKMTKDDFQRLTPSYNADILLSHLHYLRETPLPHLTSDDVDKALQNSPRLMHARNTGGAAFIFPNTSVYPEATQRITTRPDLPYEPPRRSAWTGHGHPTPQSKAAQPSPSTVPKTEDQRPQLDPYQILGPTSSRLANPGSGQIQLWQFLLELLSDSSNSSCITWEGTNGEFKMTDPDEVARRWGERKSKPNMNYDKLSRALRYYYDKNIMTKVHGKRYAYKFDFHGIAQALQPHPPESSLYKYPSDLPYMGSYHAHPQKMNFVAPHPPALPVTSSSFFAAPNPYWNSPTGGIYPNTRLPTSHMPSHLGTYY
To be noted: protein: recombinant; tags: N-terminal GST; dsDNA, one strand shown. The method in brief: as §1

A further test addresses ELF1 (Homo sapiens, UniProt P32519 1-619). Particulars: protein: recombinant; tags: N-terminal GST; dsDNA, one strand shown. The method in brief:
as §1

The target of another test is T5, EHF (Homo sapiens, UniProt Q9NZC4 1-300).
T5 sequence: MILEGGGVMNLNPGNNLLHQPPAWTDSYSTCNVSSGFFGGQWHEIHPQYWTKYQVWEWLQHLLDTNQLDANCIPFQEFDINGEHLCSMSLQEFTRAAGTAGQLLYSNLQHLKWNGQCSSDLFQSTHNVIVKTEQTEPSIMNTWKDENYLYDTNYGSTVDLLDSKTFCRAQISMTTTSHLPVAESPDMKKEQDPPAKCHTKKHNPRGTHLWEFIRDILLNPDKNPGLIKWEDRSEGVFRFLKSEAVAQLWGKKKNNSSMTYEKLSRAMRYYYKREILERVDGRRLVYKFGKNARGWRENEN
To be noted: protein: recombinant; tags: N-terminal GST; dsDNA, one strand shown. Summed up:
as §1

The next test concerns the target SPI1 (Homo sapiens, UniProt P17947 1-270). Particulars: protein: recombinant; tags: N-terminal GST; dsDNA, one strand shown. Summed up:
as §1

The next test has as its target SPIB (Homo sapiens, UniProt Q01892 1-262). Particulars: protein: recombinant; tags: N-terminal GST; dsDNA, one strand shown. The method in brief:
as §1

The next test deals with T6, ELK3 (Homo sapiens, UniProt P41970 1-407).
T6 sequence: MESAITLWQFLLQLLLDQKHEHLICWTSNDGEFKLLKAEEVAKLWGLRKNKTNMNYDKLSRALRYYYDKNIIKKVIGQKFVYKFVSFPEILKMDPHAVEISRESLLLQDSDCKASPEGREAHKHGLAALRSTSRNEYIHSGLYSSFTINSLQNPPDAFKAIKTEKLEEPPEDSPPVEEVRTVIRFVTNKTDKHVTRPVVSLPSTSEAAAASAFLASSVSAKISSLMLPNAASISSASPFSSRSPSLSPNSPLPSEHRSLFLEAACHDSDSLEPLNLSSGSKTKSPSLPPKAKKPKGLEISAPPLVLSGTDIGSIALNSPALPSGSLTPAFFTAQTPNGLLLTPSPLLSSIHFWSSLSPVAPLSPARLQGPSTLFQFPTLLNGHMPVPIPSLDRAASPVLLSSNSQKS
To be noted: protein: recombinant; tags: N-terminal GST; dsDNA, one strand shown. The method in brief: as §1

The target of a further test is T7, FEV (Homo sapiens, UniProt Q99581 1-238).
T7 sequence: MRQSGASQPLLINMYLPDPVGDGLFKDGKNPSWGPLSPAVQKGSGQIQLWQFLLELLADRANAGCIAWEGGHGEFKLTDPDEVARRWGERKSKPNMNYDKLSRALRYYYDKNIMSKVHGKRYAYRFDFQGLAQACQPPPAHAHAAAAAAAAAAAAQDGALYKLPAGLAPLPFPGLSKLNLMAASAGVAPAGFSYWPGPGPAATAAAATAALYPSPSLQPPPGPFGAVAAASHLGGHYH
To be noted: protein: recombinant; tags: N-terminal GST; dsDNA, one strand shown. The method in brief:
as §1

In a further test the target is ETV5 (Homo sapiens, UniProt P41161 1-510). Particulars: protein: recombinant; tags: N-terminal GST; dsDNA, one strand shown. Summed up:
as §1

A further test concerns the target HSF1 (Homo sapiens, UniProt Q00613 1-529). Particulars: protein: recombinant; tags: N-terminal GST; chain copies: 3; dsDNA, one strand shown. Summed up: as §1
Another test concerns the target T8, SPIC (Homo sapiens, UniProt Q8N5J4 1-248).
T8 sequence: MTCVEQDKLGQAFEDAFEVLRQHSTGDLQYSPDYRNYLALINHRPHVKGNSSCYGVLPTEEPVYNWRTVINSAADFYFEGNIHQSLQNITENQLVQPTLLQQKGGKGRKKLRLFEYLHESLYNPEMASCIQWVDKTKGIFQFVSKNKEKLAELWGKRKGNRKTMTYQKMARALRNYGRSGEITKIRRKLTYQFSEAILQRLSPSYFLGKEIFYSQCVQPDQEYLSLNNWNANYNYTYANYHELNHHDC
Particulars: protein: recombinant; tags: N-terminal GST; dsDNA, one strand shown. The method in brief: as §1

Another test concerns the target ELF4 (Homo sapiens, UniProt Q99607 1-663). To be noted: protein: recombinant; tags: N-terminal GST; dsDNA, one strand shown. Summed up:
as §1

A further test has as its target T9, ELK4 (Homo sapiens, UniProt P28324-2 1-405).
T9 sequence: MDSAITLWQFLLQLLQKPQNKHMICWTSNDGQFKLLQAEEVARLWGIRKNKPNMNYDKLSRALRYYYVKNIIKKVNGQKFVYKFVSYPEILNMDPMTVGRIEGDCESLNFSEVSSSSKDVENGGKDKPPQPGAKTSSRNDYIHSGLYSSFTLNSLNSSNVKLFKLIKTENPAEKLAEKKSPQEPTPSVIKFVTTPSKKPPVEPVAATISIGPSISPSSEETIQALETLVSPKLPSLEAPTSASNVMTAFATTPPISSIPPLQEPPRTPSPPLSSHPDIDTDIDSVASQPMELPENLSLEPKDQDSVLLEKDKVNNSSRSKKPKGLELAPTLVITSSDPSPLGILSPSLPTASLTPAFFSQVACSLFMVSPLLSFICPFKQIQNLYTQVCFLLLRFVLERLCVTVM
Particulars: protein: recombinant; tags: N-terminal GST; dsDNA, one strand shown. The method in brief:
as §1

For another test, the target named is T10, ETV2 (Homo sapiens, UniProt O00321 1-342).
T10 sequence: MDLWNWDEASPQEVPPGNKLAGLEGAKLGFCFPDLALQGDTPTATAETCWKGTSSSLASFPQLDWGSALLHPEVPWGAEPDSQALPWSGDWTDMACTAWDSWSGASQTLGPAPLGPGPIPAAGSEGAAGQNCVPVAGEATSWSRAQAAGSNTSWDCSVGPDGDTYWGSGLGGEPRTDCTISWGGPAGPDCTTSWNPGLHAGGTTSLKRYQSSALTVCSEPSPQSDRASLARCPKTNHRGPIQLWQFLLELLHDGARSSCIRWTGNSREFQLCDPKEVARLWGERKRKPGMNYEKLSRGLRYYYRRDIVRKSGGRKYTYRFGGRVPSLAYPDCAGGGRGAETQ
Particulars: protein: recombinant; tags: N-terminal GST; dsDNA, one strand shown. The method in brief: as §1

The next test concerns the target T11, ELF3 (Homo sapiens, UniProt P78545 1-371).
T11 sequence: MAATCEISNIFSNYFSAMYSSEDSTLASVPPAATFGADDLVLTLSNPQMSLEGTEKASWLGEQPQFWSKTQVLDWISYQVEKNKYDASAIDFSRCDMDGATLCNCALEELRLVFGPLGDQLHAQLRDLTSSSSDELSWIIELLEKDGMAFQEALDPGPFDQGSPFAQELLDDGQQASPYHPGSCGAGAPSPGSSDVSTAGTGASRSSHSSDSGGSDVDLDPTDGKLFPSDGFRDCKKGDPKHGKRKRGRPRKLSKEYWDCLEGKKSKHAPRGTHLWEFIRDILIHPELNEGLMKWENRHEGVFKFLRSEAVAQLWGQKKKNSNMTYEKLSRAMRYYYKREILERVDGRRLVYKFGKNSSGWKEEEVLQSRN
Particulars: protein: recombinant; tags: N-terminal GST; dsDNA, one strand shown. The method in brief: as §1

Another test concerns the target CRX (Homo sapiens, UniProt O43186 1-299). To be noted: protein: recombinant; tags: N-terminal GST; dsDNA, one strand shown. The method in brief:
as §1

The target in the next test is ETV1 (Homo sapiens, UniProt P50549 1-477). Particulars: protein: recombinant; tags: N-terminal GST; dsDNA, one strand shown. Summed up:
as §1

Chain of ELF1 (P32519 whole entry): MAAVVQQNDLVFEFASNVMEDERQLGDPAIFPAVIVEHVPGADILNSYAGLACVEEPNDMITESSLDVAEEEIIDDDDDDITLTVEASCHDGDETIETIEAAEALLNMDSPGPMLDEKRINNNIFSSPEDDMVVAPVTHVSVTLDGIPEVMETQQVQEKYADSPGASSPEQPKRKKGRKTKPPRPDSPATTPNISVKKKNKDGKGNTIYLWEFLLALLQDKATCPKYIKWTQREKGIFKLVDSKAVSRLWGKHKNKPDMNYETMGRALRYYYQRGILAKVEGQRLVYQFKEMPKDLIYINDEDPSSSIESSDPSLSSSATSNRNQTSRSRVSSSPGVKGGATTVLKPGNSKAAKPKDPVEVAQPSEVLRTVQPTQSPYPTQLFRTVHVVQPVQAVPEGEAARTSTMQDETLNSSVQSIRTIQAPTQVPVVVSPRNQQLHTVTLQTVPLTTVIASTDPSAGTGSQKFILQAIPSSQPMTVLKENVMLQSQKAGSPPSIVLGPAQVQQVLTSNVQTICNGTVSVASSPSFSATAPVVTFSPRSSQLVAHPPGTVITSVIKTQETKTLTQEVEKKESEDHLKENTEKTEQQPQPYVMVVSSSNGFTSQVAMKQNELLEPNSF
Chain of SPIB (Q01892 whole entry): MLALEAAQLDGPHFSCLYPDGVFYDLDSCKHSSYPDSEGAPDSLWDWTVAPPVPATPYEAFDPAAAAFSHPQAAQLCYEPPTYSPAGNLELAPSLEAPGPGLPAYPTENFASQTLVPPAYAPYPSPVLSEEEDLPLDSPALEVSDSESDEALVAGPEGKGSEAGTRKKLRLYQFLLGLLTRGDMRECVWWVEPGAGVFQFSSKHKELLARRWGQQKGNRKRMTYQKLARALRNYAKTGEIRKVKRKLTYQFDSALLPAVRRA
Chain of ETV1 (P50549 whole entry): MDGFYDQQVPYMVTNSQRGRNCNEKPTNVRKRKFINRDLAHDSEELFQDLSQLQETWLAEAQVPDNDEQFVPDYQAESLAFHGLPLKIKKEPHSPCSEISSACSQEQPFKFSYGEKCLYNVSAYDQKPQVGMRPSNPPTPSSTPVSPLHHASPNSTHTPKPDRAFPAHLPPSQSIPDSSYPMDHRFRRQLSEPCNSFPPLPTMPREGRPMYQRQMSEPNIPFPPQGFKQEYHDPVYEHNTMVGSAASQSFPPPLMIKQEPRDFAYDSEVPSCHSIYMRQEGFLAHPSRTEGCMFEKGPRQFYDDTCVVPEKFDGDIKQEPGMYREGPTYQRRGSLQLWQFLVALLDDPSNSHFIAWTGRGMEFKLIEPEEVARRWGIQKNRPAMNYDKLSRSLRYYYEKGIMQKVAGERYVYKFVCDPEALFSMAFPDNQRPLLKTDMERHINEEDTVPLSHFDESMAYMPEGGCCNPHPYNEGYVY
Chain of ELF4 (Q99607 whole entry): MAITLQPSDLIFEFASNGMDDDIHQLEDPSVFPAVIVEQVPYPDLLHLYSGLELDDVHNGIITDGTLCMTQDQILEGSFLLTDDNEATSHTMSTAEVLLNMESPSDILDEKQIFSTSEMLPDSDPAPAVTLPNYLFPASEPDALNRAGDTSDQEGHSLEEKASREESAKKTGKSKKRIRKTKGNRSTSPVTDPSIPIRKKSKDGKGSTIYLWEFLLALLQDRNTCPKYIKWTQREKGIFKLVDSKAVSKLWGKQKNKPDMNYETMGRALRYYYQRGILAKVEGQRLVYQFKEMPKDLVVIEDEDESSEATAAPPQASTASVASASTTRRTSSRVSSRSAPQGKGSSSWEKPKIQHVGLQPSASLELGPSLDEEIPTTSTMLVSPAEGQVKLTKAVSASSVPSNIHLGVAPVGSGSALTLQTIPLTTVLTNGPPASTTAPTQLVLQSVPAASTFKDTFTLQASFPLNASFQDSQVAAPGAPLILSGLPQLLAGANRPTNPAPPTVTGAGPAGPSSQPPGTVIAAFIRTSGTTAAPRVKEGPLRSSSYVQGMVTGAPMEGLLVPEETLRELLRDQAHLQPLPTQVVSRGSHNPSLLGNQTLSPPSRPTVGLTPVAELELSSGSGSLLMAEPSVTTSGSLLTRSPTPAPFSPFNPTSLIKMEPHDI
Chain of CRX (O43186 whole entry): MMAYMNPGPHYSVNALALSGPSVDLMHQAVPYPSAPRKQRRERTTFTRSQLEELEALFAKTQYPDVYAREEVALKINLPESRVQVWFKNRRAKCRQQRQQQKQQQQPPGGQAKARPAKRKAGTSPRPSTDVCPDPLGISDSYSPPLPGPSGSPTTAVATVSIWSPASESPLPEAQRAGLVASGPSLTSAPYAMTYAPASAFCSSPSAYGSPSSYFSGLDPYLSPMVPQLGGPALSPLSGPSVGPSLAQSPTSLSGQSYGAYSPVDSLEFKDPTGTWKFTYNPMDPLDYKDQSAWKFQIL
Chain of ETV5 (P41161 whole entry): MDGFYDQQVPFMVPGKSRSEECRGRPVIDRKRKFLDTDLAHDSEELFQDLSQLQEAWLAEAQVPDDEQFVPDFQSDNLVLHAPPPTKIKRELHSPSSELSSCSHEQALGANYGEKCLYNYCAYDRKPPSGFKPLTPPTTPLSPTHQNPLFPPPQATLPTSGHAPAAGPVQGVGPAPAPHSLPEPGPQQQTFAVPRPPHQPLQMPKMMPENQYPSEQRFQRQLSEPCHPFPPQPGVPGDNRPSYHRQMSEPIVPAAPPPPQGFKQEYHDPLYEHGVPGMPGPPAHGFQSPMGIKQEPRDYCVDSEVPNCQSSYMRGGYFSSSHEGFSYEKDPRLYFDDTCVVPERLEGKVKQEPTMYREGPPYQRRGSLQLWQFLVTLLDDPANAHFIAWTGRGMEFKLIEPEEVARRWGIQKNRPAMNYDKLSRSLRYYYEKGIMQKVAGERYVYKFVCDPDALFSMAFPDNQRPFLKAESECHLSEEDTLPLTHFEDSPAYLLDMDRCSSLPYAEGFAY
Chain of HSF1 (Q00613 whole entry): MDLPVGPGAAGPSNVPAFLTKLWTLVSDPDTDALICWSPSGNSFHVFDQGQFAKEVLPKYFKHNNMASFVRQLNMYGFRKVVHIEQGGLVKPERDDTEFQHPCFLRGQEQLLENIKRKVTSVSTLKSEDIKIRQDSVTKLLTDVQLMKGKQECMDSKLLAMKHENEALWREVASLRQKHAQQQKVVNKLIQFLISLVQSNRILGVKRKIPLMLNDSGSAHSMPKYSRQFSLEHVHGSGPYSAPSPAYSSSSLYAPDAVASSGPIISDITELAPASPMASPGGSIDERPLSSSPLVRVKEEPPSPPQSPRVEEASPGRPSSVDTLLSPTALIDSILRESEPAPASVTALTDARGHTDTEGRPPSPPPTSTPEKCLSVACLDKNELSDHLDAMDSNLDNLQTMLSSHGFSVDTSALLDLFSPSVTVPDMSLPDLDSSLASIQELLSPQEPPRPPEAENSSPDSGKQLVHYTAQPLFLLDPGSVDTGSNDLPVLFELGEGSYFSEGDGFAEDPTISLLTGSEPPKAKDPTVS

For CACTTC, the binding signal in the test with FLI1 is 3.41 fold enrichment (6-mer frequency, TF over GST control); with ELK1 it was 3.77 fold enrichment (6-mer frequency, TF over GST control); with GABPA, 3.25 fold enrichment (6-mer frequency, TF over GST control); in the test with ERG it was 4.19 fold enrichment (6-mer frequency, TF over GST control); in the test with ELF1, 3.41 fold enrichment (6-mer frequency, TF over GST control); in the test with EHF it was 3.63 fold enrichment (6-mer frequency, TF over GST control). The binding signal with SPI1 is 5.56 fold enrichment (6-mer frequency, TF over GST control); in the test with SPIB it was 3.54 fold enrichment (6-mer frequency, TF over GST control); with ELK3, 3.97 fold enrichment (6-mer frequency, TF over GST control); with FEV, 5.06 fold enrichment (6-mer frequency, TF over GST control); with ETV5, 3.62 fold enrichment (6-mer frequency, TF over GST control); with HSF1 it was 1.3 fold enrichment (6-mer frequency, TF over GST control). For the same sequence, the binding signal in the test with SPIC was 3.53 fold enrichment (6-mer frequency, TF over GST control); with ELF4, 3.48 fold enrichment (6-mer frequency, TF over GST control); in the test with ELK4 it was 3.01 fold enrichment (6-mer frequency, TF over GST control); with ETV2, 3.4 fold enrichment (6-mer frequency, TF over GST control); with ELF3, 3.05 fold enrichment (6-mer frequency, TF over GST control); with CRX it was 1.07 fold enrichment (6-mer frequency, TF over GST control). Moreover, the binding signal with ETV1 was 3.73 fold enrichment (6-mer frequency, TF over GST control).
